Source: PubChem BioAssay AID677 (Vanderbilt High Throughput Screening Facility, 2007)
About 720 (42%) of roughly 1,700 compounds were called active.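 The calls were made as follows: active = calcium response below the same-plate mean of wells given acetylcholine alone at its 80%-effect dose, minus 3 SD; inactive = the rest.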 So high a share suggests a set chosen from earlier hits. Only a sample is shown.

biological target: Muscarinic acetylcholine receptor M1 (Rattus norvegicus) (UniProt P08482); assay: rat M1 muscarinic receptor antagonists, confirmation, CHO cells, Fluo-4 calcium, duplicate (AID 677); details: ACh EC80 antagonism, at 10 µM, stronger effect = lower value;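 also: raw fluorescence intensity difference in arbitrary instrument units and not normalized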
Sequence (P08482 whole entry, looked up): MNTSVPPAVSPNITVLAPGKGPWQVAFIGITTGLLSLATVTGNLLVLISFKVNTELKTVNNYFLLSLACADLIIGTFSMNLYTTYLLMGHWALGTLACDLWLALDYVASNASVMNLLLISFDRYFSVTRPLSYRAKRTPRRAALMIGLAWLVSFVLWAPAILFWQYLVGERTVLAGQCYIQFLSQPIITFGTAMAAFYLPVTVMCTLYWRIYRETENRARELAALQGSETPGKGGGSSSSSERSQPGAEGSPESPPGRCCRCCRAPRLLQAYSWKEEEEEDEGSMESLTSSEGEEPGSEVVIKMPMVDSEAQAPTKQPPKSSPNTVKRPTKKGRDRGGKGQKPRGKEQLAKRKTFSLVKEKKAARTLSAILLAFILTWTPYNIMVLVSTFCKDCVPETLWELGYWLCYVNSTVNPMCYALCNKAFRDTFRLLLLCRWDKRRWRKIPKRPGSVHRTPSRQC

Calcium response (max-min fluorescence), active:
CN1CCN(c2ccc(NC(=O)COc3ccc(Cl)cc3Cl)cc2)CC1 339
Cc1ccccc1C(OCC(O)CN1CCCCC1CCO)c1ccccc1 (stereo not given) 337
CCOC(=O)Nc1ccc2c(c1)N(C(=O)CN1CCN3CCCC3C1)c1ccccc1CC2 (stereo not given) 476
CCn1c(=N)n(CC(=O)c2cccc(OC)c2)c2ccccc21 447
O=C(NCCCN1CCCCCC1)C1CC(=O)N(C2CCCC2)C1 (stereo not given) 430
Cc1ccsc1-c1nc(CSCC(=O)NCCN2CCCC2)c(C)o1 379
O=C(Cc1cccs1)N1CCCC(c2nc(-c3ccc(S(=O)(=O)N4CCCC4)cc3)no2)C1 (stereo not given) 457
Cc1ccc(-c2noc(CCC(=O)Nc3ccccc3N3CCN(C)CC3)n2)cc1 535
CCn1c(=O)cc(OCC(=O)NCCCN2CCN(c3cccc(Cl)c3)CC2)c2ccccc21 499
CCN1CCN(c2c(Cl)cccc2NC(=O)c2ccc(Br)o2)CC1 179
O=C(C(NS(=O)(=O)c1cccc2nsnc12)c1ccccc1)N1CCN(c2ccccn2)CC1 (stereo not given) 430
Cc1cccc(N2CCN(Cc3c(C)n(C)n(-c4ccccc4)c3=O)CC2)c1C 413
CCCCN(C)C(=O)c1ccc2c(c1)N(CC)C(=O)c1ccccc1S2(=O)=O 320
Cc1nc2c(-c3ccc(F)cc3)c(C)nn2c(C)c1CCC(=O)N1CCN(c2ccccn2)CC1 512
O=S(=O)(c1ccc(OCC(O)CN2CCN(c3ccccc3Cl)CC2)cc1)N1CCOCC1 (stereo not given) 515
CCOC(=O)c1[nH]c2ccc(OC)cc2c1NC(=O)CCN1CCN(Cc2ccccc2)CC1 218
CCOC(=O)N1CCN(C(=O)C2CCN(c3ncnc4c3sc3cccc(F)c34)CC2)CC1 468
CC12CN(Cc3ccccc3)CC(C)(CN(Cc3ccccc3)C1)C2=NO 113
Cn1c(CCN2CCCCCC2)nc2cc(NC(=O)Nc3ccccc3)ccc21 252
O=C1NC(Nc2nc3ccccc3s2)(C(F)(F)F)C(=O)N1C1CCCCC1 (stereo not given) 339
CN(C)CCOC(=O)C(c1ccccc1)C1(O)CCCC1 (stereo not given) 17.7
O=C(C(c1ccccc1)c1ccccc1)N1CCN(CC(O)COc2ccccc2)CC1 (stereo not given) 490
CCOC(=O)C1CCN(Cc2coc3ccc(Cl)cc3c2=O)CC1 351
CCCCOc1ccc(C(C)(O)CCN2CCOCC2)cc1 (stereo not given) 448
c1ccc(-c2cc(-c3nnc4sc(-c5ccccn5)nn34)[nH]n2)cc1 437
CC1(C)CN=C(N2CCN(c3ncnc4sc5c(c34)CCCC5)CC2)S1 344
CSc1nnc2c(n1)OC(c1ccsc1)N(C(C)=O)c1ccccc1-2 (stereo not given) 250
CCOC(=O)C1=C(CC)Nc2ccccc2N=C1NC(=O)c1cccc(S(=O)(=O)N2CCCC2)c1 466
CCN(CCCCOC(=O)c1ccc(OC)c(OC)c1)C(C)Cc1ccc(OC)cc1 (stereo not given) 18.8
CC(C)(C)n1nnnc1C(c1cccs1)N(Cc1cccnc1)CC1CCCO1 (stereo not given) 380
O=C(c1ccc(-n2cnnn2)cc1)N1CCN(C(c2ccccc2)c2ccccc2)CC1 100
O=C(CCCN1C(=O)CSc2ncccc21)N1CCN(c2cccc(C(F)(F)F)c2)CC1 462
CCC(C(=O)OCCN(CC)CC)c1ccccc1 (stereo not given) 24
COC(CCN(C)C)(c1ccccc1)c1ccccc1 226
Cc1nc2ccccc2c2oc(C(=O)NCCCN3CCC(C)CC3)cc12 498
CCOC(=O)N1CCN(C(=O)C2CCCN(c3ncnc4c3sc3cccc(F)c34)C2)CC1 (stereo not given) 126

Calcium response (max-min fluorescence), inactive:
O=C(c1ccco1)N1CCN=C1SCc1cccc(Cl)c1 602
O=S(=O)(CCc1nc2ccccc2o1)c1ccc(Cl)cc1 608
C=CCSc1nc2ccccc2[nH]1 649
COCCn1c(SCC(=O)Nc2cc(Cl)ccc2OC)nc2c(c1=O)SC(C)C2 (stereo not given) 596
C=CCn1c(=S)[nH]c2nc3c(cc2c1=O)COC(C)(C)C3 521
O=C(CCN1C(=O)COc2ccccc21)NCCCN1CCN(c2ccc(F)cc2)CC1 484
COc1ccc(-c2noc(CN(C)S(=O)(=O)c3ccc(C)cc3)n2)cc1 520
COc1ccc(CCn2c(=N)c(C(=O)NCc3ccco3)cc3c(=O)n4cccc(C)c4nc32)cc1 489
CCOC(=O)c1c(NC(=O)CSc2nnc(CN3CCOCC3)n2C)sc2c1CCCC2 535
Cc1c(C)c2cc3c4c(oc3c(C)c2oc1=O)CCCC4 548
CN1CCN(CC(=O)Nc2sc3c(c2C#N)CCC(C(C)(C)C)C3)CC1 (stereo not given) 551
COc1cccc2sc(Nc3nc(C)c(C(C)=O)s3)nc12 507
COc1ccc(S(=O)(=O)Nc2ccc3c(c2)OCO3)cc1Cl 516
CCCCN(CCCC)C(=O)CCS(=O)(=O)c1ccc2c(c1)n(C)c(=O)c(=O)n2C 581
CCC(=O)c1ccc(OCC(O)CN2CCN(c3cccc(C(F)(F)F)c3)CC2)cc1 (stereo not given) 531
COc1ccc(-c2nnn(Cc3nc(N)nc(N4CCCCC4)n3)n2)cc1 539
CCOc1ccccc1C(=O)NCCCn1ccnc1 665
COC(=O)c1ccc(NC(=O)CN(c2ccc(C)cc2)S(=O)(=O)c2c(C)n[nH]c2C)cc1 538
O=C(c1ccc(S(=O)(=O)N2CCOCC2)cc1)N1CCN(c2ccccc2)CC1 556
CCC(C)(NC(=O)c1ccccn1)C(=O)NC1CCCCC1 (stereo not given) 623
CCOC(=O)N1CCN(CC(=O)Nc2cc(C)nn2-c2nc3ccccc3s2)CC1 645
Cc1cc(C)n(-c2nc(SCC(=O)N3CCCC3)c3c4c(sc3n2)CCCC4)n1 466
CC1(C)Cc2c(sc3nc4n(c(=N)c23)CCCCC4)CO1 398
CCOC(=O)c1c(-c2ccc(C)cc2C)csc1NC(=O)CSc1nnnn1C 519
C=C(C)Cn1c(N2CCCC2)nc2c1c(=O)[nH]c(=O)n2C 505
CC1=Nn2c(nnc2-c2ccccc2)SC1 675
O=C(Nc1ccncc1)c1c(F)cccc1F 653
O=C(NCC(F)(F)F)Nc1nnc(C(F)(F)F)s1 552
CCC/C(O)=C1\C(=O)CC(C)(C)CC1=Nc1ccccc1OC 647
O=C(NC1=NCCS1)c1ccc(Cl)s1 680
COc1cc(Cl)c(C)cc1NC(=O)CSc1nnc(-c2ccco2)n1CC(C)C 533
Cc1ccc(-c2csc3nnc(SCC(=O)NCc4ccco4)n23)cc1 620
COc1cc(OC)c(C(=O)NC2CC(C)(C)NC(C)(C)C2)cc1OC 510
COc1ccccc1OCCOc1ccc(/C=N/n2cnnc2)cc1 587
CCOC(=O)N1CCN(S(=O)(=O)c2cc(Br)cc3c2N(C(=O)C2CC2)CC3)CC1 646
CN(C)[C@@H]1C(=O)C(C(N)=O)=C(O)[C@@]2(O)C(=O)C3=C(O)c4c(O)ccc(Cl)c4[C@@H](O)[C@H]3C[C@@H]12 610
CCN1C(=O)/C(=C2\SC(N3CCCCC3)=NC2=O)c2ccccc21 460
CCCCCOC(=O)NCCOC(=O)Nc1ccc(C(=O)OCC)cc1 655
CCC1(C)Cc2c(sc3nc4n(c(=O)c23)CCCS4)CO1 (stereo not given) 471
COc1cccc(OCCOc2cccc(/C=N/n3cnnc3)c2)c1 588
CC1CCCC(C)N1CCCNC(=O)c1cc2c(=O)n(C)c3ccccc3c2n1C (stereo not given) 487
COCCN(C(=O)CCC(=O)Nc1ccccn1)C(C(=O)NCCC(C)C)c1ccc(OC)cc1 (stereo not given) 575
COC(=O)c1ccc(C2C3=C(Nc4nnnn42)c2ccccc2OC3)cc1 (stereo not given) 596
N#CC(C(=O)c1ccc(S(=O)(=O)N2CCCCCC2)cc1)c1nc2ccccc2[nH]1 (stereo not given) 689
